# According to the supplement of paper PMC9477273:
# Tested on: DRIVER-selected RNA biosensor (aptazyme) pool
# Experiment: maximum fold change of ribozyme cleavage across biosensor pool versus no-compound control; higher = stronger biosensor response (ligand inhibits cleavage)
# Conditions: 10 µM
# Method: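 CleaveSeq: a pool of resynthesized hammerhead-ribozyme RNA biosensors (sTRSV scaffold with randomized loops, 1,730 sequences) was T7-transcribed at 37 °C for 15-30 min with a single compound at 10 µM. Cleaved and uncleaved products were counted by NGS, and fold change of cleavage was computed against the DMSO-only condition. The value is the maximum fold change of cleavage over all biosensors in the pool. About 255 compounds were tested individually.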
row,SMILES,maximum fold change
1,COc1ccc(-c2nn(C)c3sc(C(=O)N4CCC(C#N)CC4)cc23)cc1OC,7.42
2,CCN1CCCC1CNC(=O)CS(=O)(=O)Cc1nc(-c2ccc(C)cc2)oc1C (stereo not given),2.2
3,CCOCCCNC(=O)c1cc(C)nn1-c1ccccc1,2.81
4,Cc1ccc(C(=O)N(Cc2ccccc2)c2ccccn2)cc1,2.65
5,Cc1ccccc1-c1nc(CS(=O)(=O)CC(=O)N2CCN(Cc3ccccc3)CC2)c(C)o1,3.66
6,Cc1c(C(=O)N2CCN(C)CC2)sc2ncnc(N3CCN(c4ccccn4)CC3)c12,2.67
7,Cc1nc(N2C(=O)c3oc4ccccc4c(=O)c3C2c2ccc(Cl)cc2)sc1C (stereo not given),2.07
8,Cc1c(C(=O)NC2CCCCCC2)sc2ncnc(N3CCCCC3C)c12 (stereo not given),2.58
9,Cc1c(C(=O)Nc2ccncc2)sc2nc(-c3ccccc3)cn12,3.12
10,CCOC(=O)C1=C(C)NC2=C(C(=O)c3ccccc32)C1c1ccc(C(F)(F)F)cc1 (stereo not given),2.29
11,COc1ccc(CCn2c(SCC(=O)Nc3cc(C)n[nH]3)nc3ncccc3c2=O)cc1OC,11.2
12,COc1ccc(C(=O)Cn2c3ccccc3n3nc(-c4ccccc4)nc23)cc1OC,4.22
13,COc1ccc(/C=c2\s/c(=C/C(=O)c3ccc(C)cc3)[nH]c2=O)cc1OC,2.47
14,COc1ccc(S(=O)(=O)Nc2cccnc2)cc1,2.43
15,COc1ccccc1/C=C1N=C(c2ccc(Cl)c(Cl)c2)OC1=O,3.36
16,Cc1cc(C)c2c(-n3cccc3)c(C(=O)NCc3ccc4c(c3)OCO4)sc2n1,5.23
17,CCN1CCN(C(=O)c2cc(C)nn2-c2ccccc2)CC1,2.67
18,Cc1nc(NC(=N)NC(=O)CCN2C(=O)c3ccccc3C2=O)nc2ccccc12,8.2
19,CCOc1ccc(S(=O)(=O)N2CCN(Cc3ccccc3)CC2)c2cccnc12,5.08
20,CCOc1cc(CNc2ncc(-c3ccc(Br)cc3)n2C)ccc1O,2.06

row,SMILES,maximum fold change
1,O=C(c1cc(-c2ccccc2)n[nH]1)N1CCc2ccccc2C1,4.06
2,COc1ccc(OC)c(/C=C2/N=C(c3cccc(Cl)c3Cl)OC2=O)c1,4.84
3,COc1ccc(-c2nc(CS(=O)(=O)CC(=O)NC3CCC(C)CC3)c(C)o2)cc1 (stereo not given),2.18
4,Cc1ccc(-c2nc(CS(=O)(=O)CC(=O)NCCCN(C)Cc3ccccc3)c(C)o2)cc1,3.58
5,O=C(c1ccc(CS(=O)c2cccc(Cl)c2)o1)N1CCN(C2CCCCC2)CC1 (stereo not given),2.71
6,CCOc1ccc(CCNC2=NS(=O)(=O)C(c3ccc(C)cc3)=C2C)cc1OCC,3.71
7,COc1ccc(CCNC(=O)c2nnc(Cc3ccc(Cl)cc3Cl)o2)cc1OC,2.09
8,CC(=O)N1N=C(c2c(-c3ccccc3)c3cc(Cl)ccc3[nH]c2=O)CC1c1ccco1 (stereo not given),6.87
9,Cc1ccc(CNCc2c(C(=O)O)c(C)n(Cc3ccccc3C)c2C)o1,3.25
10,Cc1ccc(-c2noc(CCC(=O)Nc3cc(C)ccn3)n2)cc1,2.17
11,Cc1ccc(C)c(Cn2c(C)c(CNCCCN3CCCC3=O)c(C(=O)O)c2C)c1,2.12
12,O=C(NC1(C(F)(F)F)N=C(c2ccccc2)N(C2CCCCC2)C1=O)c1ccco1 (stereo not given),2.01
13,CCOc1ccc(CCNC(=O)Cn2ccc3cc(S(=O)(=O)N4CCCC4)ccc32)cc1,3.07
14,CC(C)CCNC(=O)Cn1c2c(c(-c3ccccc3Cl)cc1=O)CCC2,2.06
15,COc1cccc(C(=O)/C=C2/Nc3ncc(Br)cc3NC2=O)c1,5.23
16,CC12CCC(C(=O)O)(c3nc4ccc5ncccc5c4nc31)C2(C)C (stereo not given),2.74
17,O=C(CSc1nnc(-c2ccc(Cl)s2)o1)N1CCOCC1,3.21
18,c1cc(-c2nc3cc(Oc4ccc5[nH]c(-c6ccncc6)nc5c4)ccc3[nH]2)ccn1,14.3
19,N=C1NC(=O)/C(=C/c2cc(Br)ccc2OCc2ccccc2)S1,4.89
20,Cc1cc2cc(CNC(=O)C3CCCC3)ccc2[nH]1,5.24
